From paper PMC7819943, “Rice protein-binding microarrays: a tool to detect cis-acting elements near promoter regions in rice”
Over roughly 35,000 sequences, “fluorescence intensity (a.u.)” has its median near 10,000; the highest 2% begin near 52,000. Shown is part of a subset that was picked to be rich in the highest values.

Target: T1, OsWOX13 (Oryza sativa, UniProt Q5QMM3 1-267)
T1 sequence: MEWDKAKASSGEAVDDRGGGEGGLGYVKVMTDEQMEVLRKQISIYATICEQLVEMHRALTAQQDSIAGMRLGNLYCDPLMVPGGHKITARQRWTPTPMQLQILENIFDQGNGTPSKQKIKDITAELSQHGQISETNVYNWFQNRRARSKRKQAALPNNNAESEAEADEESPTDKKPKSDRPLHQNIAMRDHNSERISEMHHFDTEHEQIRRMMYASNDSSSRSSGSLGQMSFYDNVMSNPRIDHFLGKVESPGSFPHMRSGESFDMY
Experiment: protein-binding microarray (RPBM); PBS, 2% BSA, 51.3 ng/ul salmon testes DNA, 50 uM zinc acetate, 200 nM TF, 25 C, 1 h; high values mean tight binding
Conditions: protein: recombinant; tags: N-terminal polyhistidine and DsRed monomer fusion (pET32a); label: CyDye5-dUTP incorporated in the synthesized complementary strand; 3' TTTTT single-stranded linker to array surface; dsDNA, one strand shown
How it was run: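 Per-feature fluorescence intensity (arbitrary units), read on an Axon 4000B scanner, is the binding signal. Transcription factors carrying an N-terminal polyhistidine tag and DsRed fusion were expressed in E. coli BL21-CodonPlus and purified on Ni–NTA. A custom Agilent array, made double-stranded by primer extension with Cy5-dUTP and blocked with 2% BSA, was incubated with 200 nM protein in PBS, 2% BSA, salmon testes DNA and 50 µM zinc acetate at 25 °C for 1 h and then washed.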

**Q.** With “AGGACTACTATAATTGCAACTGAAATAAAACCTTGGCTTGCGGAGTCACCTAGTGCAG” as the sequence, how does the binding signal read?
**A.** 5450 fluorescence intensity (a.u.)

**Q.** How did the binding signal turn out when “CCCTCAATCAGCTGGTCGGCTGGTCGCACACACCACGTTCCGGAGTCACCTAGTGCAG” was run?
**A.** 11500 fluorescence intensity (a.u.)

**Q.** How did the binding signal turn out when “TAACTAATTAGTTAACTAATCGTCAATGTCACTAGCTTCTCGGAGTCACCTAGTGCAG” was run?
**A.** 45100 fluorescence intensity (a.u.)

**Q.** How did the binding signal turn out when “ATGATGAGATTGAGGTTGATATAGATAGCTTTGATGTTGACGGAGTCACCTAGTGCAG” was run?
**A.** 23200 fluorescence intensity (a.u.)

**Q.** How did the binding signal turn out when “GTGATAATTGCAAAATTAGGAATTATGCAAGGGGTGTAGACGGAGTCACCTAGTGCAG” was run?
**A.** 49400 fluorescence intensity (a.u.)

**Q.** “TTTGCTAATGACAAATTAATTAGGCTTAATAAATTCGTCTCGGAGTCACCTAGTGCAG” was tested. Which binding signal did it give?
**A.** 41500 fluorescence intensity (a.u.)

**Q.** “GGGAAGACGAGATTGAGTGGATCAAAAGCCCTAAACCAATCGGAGTCACCTAGTGCAG” was tested. Which binding signal did it give?
**A.** 8660 fluorescence intensity (a.u.)

**Q.** “GCAGCTGACAGATGGAGGGATGTTCAGGATGTCCGGAGAACGGAGTCACCTAGTGCAG” was tested. Which binding signal did it give?
**A.** 3250 fluorescence intensity (a.u.)

**Q.** How did the binding signal turn out when “ATATTTTGATTGAATATGACGTATCCTAGTAATTTGGACCCGGAGTCACCTAGTGCAG” was run?
**A.** 59700 fluorescence intensity (a.u.)

**Q.** How did the binding signal turn out when “AATTAATTAATTAGTCTGTTCTTATTGCTTAGTGTACTACCGGAGTCACCTAGTGCAG” was run?
**A.** 53600 fluorescence intensity (a.u.)

**Q.** “TACTACTAATTATTGTCTTCTTAGTAATCACCAAGTGTGCCGGAGTCACCTAGTGCAG” was tested. Which binding signal did it give?
**A.** 20700 fluorescence intensity (a.u.)

**Q.** “ATATTGAATTATTGATTTGATGAAAATAATTTAGTATTATCGGAGTCACCTAGTGCAG” was tested. Which binding signal did it give?
**A.** 20500 fluorescence intensity (a.u.)

**Q.** “ATGATTGTGATTTATATTTTGAAATAAAGAGAGTAGTAATCGGAGTCACCTAGTGCAG” was tested. Which binding signal did it give?
**A.** 50500 fluorescence intensity (a.u.)

**Q.** With “ACATTTACTTAATTGTAAATATATATTTTGGTAATATATGCGGAGTCACCTAGTGCAG” as the sequence, how does the binding signal read?
**A.** 9650 fluorescence intensity (a.u.)

**Q.** For “CTTAAATTGATTTATTTTGGAACGGAGAGAGTAATATGCACGGAGTCACCTAGTGCAG”, which binding signal is on record?
**A.** 53500 fluorescence intensity (a.u.)

**Q.** How did the binding signal turn out when “ATAATTGATTGCTTTTGATGATTTCACCCTTATTTTGCTGCGGAGTCACCTAGTGCAG” was run?
**A.** 65100 fluorescence intensity (a.u.)

**Q.** “TTATTCAGATAATTTGATGATGATGAAAGCAGAAGCTTTGCGGAGTCACCTAGTGCAG” was tested. Which binding signal did it give?
**A.** 8570 fluorescence intensity (a.u.)

**Q.** For “GACCTTATTTGCATTGATTGACCTTATTTGCATTGATTTTCGGAGTCACCTAGTGCAG”, which binding signal is on record?
**A.** 19600 fluorescence intensity (a.u.)

**Q.** “CCTAATTTCTAACATTATATTGTTGCTTAGTGTACTAACTCGGAGTCACCTAGTGCAG” was tested. Which binding signal did it give?
**A.** 18700 fluorescence intensity (a.u.)

**Q.** With “GAAAATAGTATGATTGAAAATGACGTAAAGTGAATAGACCCGGAGTCACCTAGTGCAG” as the sequence, how does the binding signal read?
**A.** 23000 fluorescence intensity (a.u.)

**Q.** “TTTCCATTAATAAATTGAAACATATTGAACTAGATCGTTCCGGAGTCACCTAGTGCAG” was tested. Which binding signal did it give?
**A.** 15600 fluorescence intensity (a.u.)

**Q.** How did the binding signal turn out when “TTTAATAATTTGTTTATAAAAGAAACTAAAGGGCACTGCTCGGAGTCACCTAGTGCAG” was run?
**A.** 12200 fluorescence intensity (a.u.)

**Q.** How did the binding signal turn out when “ATAAACTGGAACAGAAGGCCAGGCGGAAATAAACTGGACACGGAGTCACCTAGTGCAG” was run?
**A.** 6490 fluorescence intensity (a.u.)

**Q.** “GGCCTAATTCATTGACGGGAACTAAGTGGGCTGAATTCGTCGGAGTCACCTAGTGCAG” was tested. Which binding signal did it give?
**A.** 7250 fluorescence intensity (a.u.)

**Q.** “CCCAAATTAATCATCATGTAATAGAATGATATATTCATTGCGGAGTCACCTAGTGCAG” was tested. Which binding signal did it give?
**A.** 49200 fluorescence intensity (a.u.)

**Q.** How did the binding signal turn out when “GTGTCGCCAGTGATTGCAGTTTCAGTTCGAAATTTCTCTACGGAGTCACCTAGTGCAG” was run?
**A.** 9490 fluorescence intensity (a.u.)

**Q.** How did the binding signal turn out when “ATAACGAACGGATGAGATTGATCGCTACAATACTCTAGAGCGGAGTCACCTAGTGCAG” was run?
**A.** 4050 fluorescence intensity (a.u.)

**Q.** With “TAAACTCCAAGTTGATTATCCAACGAATCGTAGCCTCGAGCGGAGTCACCTAGTGCAG” as the sequence, how does the binding signal read?
**A.** 5690 fluorescence intensity (a.u.)

**Q.** Which binding signal does the source give for “GATCAATCATTTGCTGAGCTCGTGAATTCTGTCTGGTTCACGGAGTCACCTAGTGCAG” here?
**A.** 24300 fluorescence intensity (a.u.)

**Q.** Which binding signal does the source give for “AATATAAATTAAATTTTATTTGCTAAAATTAATATCATTGCGGAGTCACCTAGTGCAG” here?
**A.** 15000 fluorescence intensity (a.u.)

**Q.** “TATAAATTTAGTCAAATTTAAAGCAGTTTGATTTTGACCACGGAGTCACCTAGTGCAG” was tested. Which binding signal did it give?
**A.** 26800 fluorescence intensity (a.u.)

**Q.** For “CTTAATTAATAGGGTATTAATAACCTCCCTAAAGTCATTGCGGAGTCACCTAGTGCAG”, which binding signal is on record?
**A.** 60200 fluorescence intensity (a.u.)

**Q.** Which binding signal does the source give for “TTAAATTTAATTAAATTTAAAGCAGTTTGATTTTGACCAACGGAGTCACCTAGTGCAG” here?
**A.** 56000 fluorescence intensity (a.u.)

**Q.** For “CCTTAATTAATTAATTAATTACGTGCTATTTATTTCTTGGCGGAGTCACCTAGTGCAG”, which binding signal is on record?
**A.** 55300 fluorescence intensity (a.u.)

**Q.** How did the binding signal turn out when “TTCTAATAATTTGATATTAGGTCATTCCCTAATATTCGTGCGGAGTCACCTAGTGCAG” was run?
**A.** 25000 fluorescence intensity (a.u.)

**Q.** How did the binding signal turn out when “AACTTAATTAAATTTAAAGCAGTTTGATTTTGACTAAAGTCGGAGTCACCTAGTGCAG” was run?
**A.** 31800 fluorescence intensity (a.u.)

**Q.** Which binding signal does the source give for “AATTTACACTTAATTTGCTATTTGCTATACATGTTTTCTACGGAGTCACCTAGTGCAG” here?
**A.** 10800 fluorescence intensity (a.u.)

**Q.** How did the binding signal turn out when “TAACTAATTATGTACTAACAAATTAGCTAGTCTACCATGCCGGAGTCACCTAGTGCAG” was run?
**A.** 56600 fluorescence intensity (a.u.)

**Q.** With “ACTAGCTAAATTATACCATGTTAACTTATACTATATTAGTCGGAGTCACCTAGTGCAG” as the sequence, how does the binding signal read?
**A.** 9700 fluorescence intensity (a.u.)

**Q.** “ATTTCTTAATTTAATGCTATTCTGACTCCTTGCACCTCTACGGAGTCACCTAGTGCAG” was tested. Which binding signal did it give?
**A.** 12300 fluorescence intensity (a.u.)

**Q.** How did the binding signal turn out when “GTACAAAATTATCTAAAATTAACTACAAAATTATGTACTACGGAGTCACCTAGTGCAG” was run?
**A.** 12800 fluorescence intensity (a.u.)

**Q.** For “GGCGTTAATCACGTGATGGGCATGGATAGTGATTTAGATTCGGAGTCACCTAGTGCAG”, which binding signal is on record?
**A.** 13900 fluorescence intensity (a.u.)
